JMJD2A Tudor: inhibitors of human JMJD2A Tudor domain; 390,000 tested, 4.4% active; Potency, µM (top dose mostly 114 µM), hits mostly inhibitors; AID 504339; AlphaScreen JMJD2A-Tudor / H3K4me3 peptide binding; O75164; note: nearly all actives have a fitted effect of over 50% in size
PI5P4K alpha inh: blocks human PI5P4K alpha kinase activity; max response, %; 330,000 tested, 1.2% active; PI5P4Kalpha enzyme, ADP-Glo luminescence, 60 min; hits give low values; AID 652105; P48426; active = max response of -50% or lower; inconclusive = between -30% and -50%; inactive = -30% or higher; note: value at the top dose of about 77 µM
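qHTS, 1536-well: enzyme/substrate mix, compound by pin tool, 5 microM ATP final; RT 60 min; ADP-Glo reagents 1 (45 min) then 2 (30 min); luminescence.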
HP1b binding inh: inhibitors of HP1-beta chromodomain binding to methylated histone tails; P83916; AlphaScreen HP1-beta / biotin-H3K9me3 peptide binding; Potency, µM (doses to about 114 µM), usual class: inhibitors; 390,000 tested, 0.56% active; note: nearly all actives have a fitted effect of over 70% in size
Target sequence (P83916 whole entry, looked up): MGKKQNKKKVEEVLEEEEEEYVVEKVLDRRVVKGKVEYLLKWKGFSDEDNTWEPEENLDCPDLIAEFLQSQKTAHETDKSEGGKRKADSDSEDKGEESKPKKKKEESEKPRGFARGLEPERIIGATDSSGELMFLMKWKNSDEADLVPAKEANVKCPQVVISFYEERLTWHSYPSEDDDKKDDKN
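Compound inhibition of the preformed complex between 50 nM HP1-beta and 50 nM biotinylated H3K9me3 peptide was read by AlphaScreen. Buffer was PBS pH 7.4 with 0.01% Tween-20. Incubations ran 30 min at room temperature, with 10 ug/mL donor/acceptor beads.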
G9a inh: blocks human histone lysine methyltransferase G9a | AID 504332 | 350,000 tested, 8.8% active | Potency, µM (series often up to 102 µM), actives largely listed as inhibitors | G9a H3K9 monomethylation, AlphaScreen, 2 h | Q96KQ7; note: nearly all actives have a fitted effect of over 75% in size
Target sequence (Q96KQ7 913-1193 limits assumed): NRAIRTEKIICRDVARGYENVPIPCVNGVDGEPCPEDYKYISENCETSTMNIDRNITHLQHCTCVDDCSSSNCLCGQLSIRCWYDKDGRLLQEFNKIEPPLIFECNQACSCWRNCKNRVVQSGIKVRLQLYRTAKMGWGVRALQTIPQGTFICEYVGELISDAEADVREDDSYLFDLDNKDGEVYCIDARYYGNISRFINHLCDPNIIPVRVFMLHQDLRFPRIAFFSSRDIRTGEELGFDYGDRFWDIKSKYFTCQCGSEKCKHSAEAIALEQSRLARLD
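AlphaScreen read-out: biotin-H3K9 peptide (500 nM) methylation by 20 nM enzyme with 20 uM SAM, 2 h at room temperature after 15 min compound preincubation; anti-monomethyl H3K9 antibody plus donor/acceptor beads, 10 min dark.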
BAZ2B block: blocks human BAZ2B; Q9UIF8; AlphaScreen BAZ2B-H3K14Ac peptide displacement; Potency, µM (series often up to 114 µM), most hits filed as inhibitors; 360,000 tested, 4.4% active; AID 504333; note: nearly all actives have a fitted effect of over 60% in size
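AlphaScreen luminescence quantifies BAZ2B engagement of H3K14Ac peptide; the protein and biotinylated peptide are both at 50 nM final, buffer PBS pH 7.4 with 0.01% Tween-20, all steps at room temperature.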
PLK1 PBD block: inhibitors of human PLK1 polo-box domain binding; Potency, µM, usual class: inhibitors; P53350; 360,000 tested, 2.8% active; Plk1 PBD binding of FITC phosphopeptide, fluorescence polarization; AID 720504; note: series mostly up to about 57 µM; nearly all actives have a fitted effect of over 65% in size
A number is an active result; . = inactive; ? = inconclusive; / = not tested or not shown; [ ] = another dose, or the depositor's remark. Hits are enriched below; roughly 12% of the tested compounds scored in any of these assays. Unless noted, calls come from the whole dose curve; as a rule, active = well fitted curve in the direction sought with a large enough effect; inconclusive = small, poorly fitted or top-dose-only effect, or another doubt; inactive = no such curve, though single readings can be large; an effect the other way counts as inactive or inconclusive.

SMILES | JMJD2A Tudor | PI5P4K alpha inh | HP1b binding inh | G9a inh | BAZ2B block | PLK1 PBD block
COc1c(O)c(=O)n2c3ccccc3c3ccnc1c32 | ? | . | . | ? | . | .
Cc1cc(C)c(C#N)c(SCC(=O)c2cccs2)n1 | . | . | . | .[2.33 µM] | . | .
Cc1cccc(N(C(=O)c2snc(C(N)=O)c2N)C(C(=O)NCc2ccccc2)c2ccncc2)c1 (stereo not drawn) | . | . | ? | 50µM | . | .
Cc1ccc(OCC(=O)N(C)CCc2ccccn2)cc1 | 10µM | / | . | .[2.33 µM] | ? | .
Cc1ccc2nc(Cl)c3cc(C(=O)N(CCN(C)C)Cc4ccco4)sc3c2c1 | 45µM | . | ? | 50µM | / | .
CCN(c1cc(C)cc(C)c1)S(=O)(=O)c1nnc(NC(=O)C2CCCCC2)s1 | . | / | . | ? | . | /
CCCN(CCC)S(=O)(=O)c1ccc(C(=O)Nc2nnc(COC)o2)cc1 | . | . | . | . | ? | .
O=C(CSc1nc2ccc(Cl)cc2[nH]1)c1ccc2c(c1)OCO2 | 22µM | / | . | 35µM | 50µM | .
Cc1sc(NC(=O)CS(=O)(=O)c2ccccc2)c(C#N)c1C | . | . | . | ? | . | .
CCc1nc2ccc(C(=O)N(C)C(C)C)cn2c1N(CC)Cc1cccc(Br)c1 | / | . | / | / | / | .
CCN1CCN(Cc2c(C(=O)N/N=C(\C)c3ccc(Cl)cc3)nnn2-c2nonc2N)CC1 | . | . | . | 28µM | ? | .
CC(=O)Nc1sc(N/N=C\c2ccccc2Cl)nc1-c1cccs1 | ? | . | . | . | . | .
COc1cccc(CN2CC(C(=O)N(C)Cc3nc4ccc(F)cc4[nH]3)CCC2=O)c1 (stereo not drawn) | . | . | . | / | . | .
COC(=O)[C@H](C)NC(=O)c1cc2c(cn1)[nH]c1ccccc12 | 40µM | ? | ? | 1.4µM | ? | 1.3µM
CC1(C(=O)NS(=O)(=O)Cc2ccccc2)CCN1C(=O)Cc1cc(F)ccc1F (stereo not drawn) | / | . | / | / | / | .
COc1cccc(C(=O)Oc2ccc3ccc(=O)oc3c2)c1 | . | . | . | . | . | .
COc1ccc(NS(=O)(=O)c2ccc3nc(COc4ccc5ccccc5c4)[nH]c3c2)cc1 | ? | . | . | ? | . | .
CCN(CC)c1ccc(NC(=S)NC(=O)c2cccs2)cc1 | 17.8µM | . | ? | / | 10µM | .
Cc1nnc(SCc2cc([N+](=O)[O-])cc3c2OCOC3)n(N)c1=O | . | . | . | . | . | .
Cc1ccc(NC(=O)c2c(C)oc3c2C2=NCCN2C=N3)cc1F | . | / | . | . | . | /
O=C(c1ccc(F)cc1)N1CCC(N2CCOCC2)CC1 | 7.94µM | . | . | 10µM | ? | .
COc1ccccc1N1CCN(C(CNC(=O)C(=O)NCCc2ccccc2)c2cccnc2)CC1 (stereo not drawn) | 11µM | / | 20µM | 5.6µM | 40µM | /
O=C(NCCCSc1ccccc1)c1cc(Cl)ccc1O | . | . | . | 35µM | 50µM | .
COc1cc(-c2nnc3sc(-c4ccncc4)nn23)cc(OC)c1OC | . | . | . | / | / | 12µM
CCN1CCCC1=O | / | / | / | . | / | /
SMILES | JMJD2A Tudor | PI5P4K alpha inh | HP1b binding inh | G9a inh | BAZ2B block | PLK1 PBD block
Cc1cc(/C=N/n2cnnc2)c(C)n1-c1ccc(C(=O)O)cc1 | . | . | . | . | / | .
O=C(NCCNC1CCC(c2ccccc2)CC1)c1cccs1 (stereo not drawn) | 2.24µM | . | ? | 28.2µM | 50.1µM | .
CCn1nc(C)c(/C=N/NC(=O)c2ccc3c(c2)c(C)c(C)n3Cc2ccccc2)c1C | 35µM | . | . | ? | ? | .
COc1cc(C(CCN2CCCCC2)c2c(OC)cc(OC)c3c(-c4ccccc4)cc(=O)oc23)cc(OC)c1OC (stereo not drawn) | ? | . | . | . | . | .
CN(C)c1ccc(CNC(=O)Cn2ccc3cc(S(=O)(=O)N4CCCCCC4)ccc32)cc1 | ? | / | . | ? | ? | /
CC(=O)N1CCCc2cc(S(=O)(=O)NCc3ccccc3Cl)ccc21 | . | / | . | . | . | /
COC(=O)c1[nH]c2ccc(C)cc2c1NC(=O)CN1CCc2cc(OC)c(OC)cc2C1 | . | . | . | 50.1µM | ? | .
O=C(NCCCN1CCOCC1)c1cc(-c2ccc(F)cc2)nc2ccccc12 | . | . | . | .[12.7 µM] | . | .
CC(C)n1c(SC2C(=O)CC(C)(C)CC2=O)nc2c1c(=O)n(C)c(=O)n2C | ? | / | . | .[12.7 µM] | ? | .
O=S(=O)(Cc1ccccc1)N(O)c1ccccc1 | . | . | . | 20µM | ? | ?
COc1ccc(N2CCN(C(=O)COC(=O)Cc3ccc(F)cc3)CC2)cc1 | . | . | . | 45µM | . | .
O=S1(=O)CC(N2CC=CC2)CN1Cc1cn(Cc2ccc(F)cc2)nn1 (stereo not drawn) | / | . | / | / | / | .
CCCSc1oc(-c2ccco2)nc1S(=O)(=O)c1ccc(Br)cc1 | . | / | . | . | . | /
CCOCc1nnc(NC(=O)c2cc(C(=O)OC)cc([N+](=O)[O-])c2)s1 | 45µM | . | . | 50µM | ? | 27µM
CC1CN(C2CCN(C(=O)c3ccccc3)CC2)CC(C)O1 (stereo not drawn) | 1.26µM | . | ? | 2.51µM | 56.2µM | .
C=CCn1cn[nH]c1=S | ? | . | . | 13µM | ? | .
CN1CCc2c(sc(NC(=O)Cc3ccc(F)cc3)c2C(N)=O)C1 | . | . | . | . | . | .
O=C(Nc1nc(-c2ccccn2)cs1)c1ccccc1-n1cnnn1 | ? | ? | . | 10µM | 22µM | 3.8µM
CC1=C(C(=O)O)CC(S(=O)(=O)O)C1(C)C (stereo not drawn) | . | . | . | / | / | .
NS(=O)(=O)c1ccc(CCNc2nn3c(-c4cccc(OC(F)(F)F)c4)cnc3s2)cc1 | / | . | / | / | / | .
S=c1[nH]nc(-c2cc(-c3ccccc3)n[nH]2)n1/N=C/c1ccc(Cl)cc1 | . | . | . | ? | . | .
CN1OC[C@@H]2CN(C(=O)Nc3ccccc3)[C@H](c3ccc(N4CCCCC4)cc3)C[C@@H]21 | / | . | / | / | / | .
CN1CCN(C(=O)c2ccc(CS(=O)Cc3ccc(Cl)cc3)o2)CC1 (stereo not drawn) | . | . | . | . | . | .
COc1ccc(NC(=O)CCCc2nc(-c3ccco3)no2)c(OC)c1 | . | / | . | . | ? | /
COCc1ccc(O)c2ncccc12 | 39.8µM | . | . | ? | 1.78µM | .
SMILES | JMJD2A Tudor | PI5P4K alpha inh | HP1b binding inh | G9a inh | BAZ2B block | PLK1 PBD block
CCN(CC)S(=O)(=O)c1ccc(N2CCCC2)c(NS(=O)(=O)c2ccc(OC)cc2)c1 | . | . | . | 35.5µM | . | .
COC(=O)CSc1nnc(-c2cccnc2)n1C | . | . | . | . | . | .
CCOC(=O)c1cc2occc2n1CC(=O)N1CCCc2ccccc21 | ? | . | . | ? | 79µM | .
Cc1sc2nc(CSC(C)C(=O)Nc3cc(S(C)(=O)=O)ccc3Cl)[nH]c(=O)c2c1C (stereo not drawn) | . | ? | . | 50µM | . | ?
O=C1Nc2ccccc2N(O)N1c1ccc(Cl)cc1 | . | . | . | . | . | .
CC(C)N(C(=S)NC1CC2CCC1C2)c1ccccc1 (stereo not drawn) | . | . | . | . | . | .

Screening data deposited in PubChem by National Center for Advancing Translational Sciences (NCATS).
